These results are taken from PubChem BioAssay (NCATS).

The nature of experiment [1]: Cell Viability - HepG2 (AID 433; calls by dose curve;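 note: potency is the fitted concentration of half-maximal effect; cells exposed to compound for 40 hours; potency for ATP loss meaning cytotoxicity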). Conditions: qHTS. In short, it runs like this:
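ATP luminescence (CellTiter-Glo) after 40 h compound exposure, 37 °C, HepG2, 1500 cells/well, complete medium. Normalized: DMSO = basal, 100 uM tamoxifen = 100% inhibition. AC50 via standard Hill equation.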

Experiment [2] is described as follows: Cell Viability - MRC5 (AID 434; calls by dose curve;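 note: potency is the fitted concentration of half-maximal effect; cells exposed to compound for 40 hours at 37 °C; potency reflects cytotoxicity seen as loss of intracellular ATP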). The settings on record: MRC5 lung fibroblast viability, qHTS. A digest of the protocol: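 AC50 values come from Hill-equation fits of intracellular ATP loss, measured by CellTiter-Glo luminescence. Normal lung fibroblasts (MRC5) had 40 hr compound treatment at 37 C, normalized between DMSO and 100 uM tamoxifen.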
Background: Quantitative high-throughput screening tests each substance at several concentrations.

The nature of experiment [3]: Cellular Toxicity (caspase-3) HUV-EC-C (AID 656).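 Note: 0% = DMSO basal and 100% = 100 µM tamoxifen.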 Conditions: HUV-EC-C cells, caspase-3 activation (apoptosis); series mostly up to 92.2 µM. In short, it runs like this: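 Luminescent caspase-3/7 activation (aminoluciferin substrate cleavage) in HUV-EC-C cells after 16 hr compound exposure, 37°C. Signal normalized to DMSO basal and 100 uM tamoxifen as 100%; AC50 from concentration-response fitted with the Hill equation.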

The nature of experiment [4]: Cellular Toxicity (caspase-3) NIH 3T3 (AID 666).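 For caspase-3 activation: 0% = DMSO basal and 100% = 100 µM tamoxifen stimulation.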 Note: potency is the fitted concentration of half-maximal effect. Conditions: NIH 3T3 caspase-3 activation, apoptosis/toxicity; series mostly up to 92.2 µM. A digest of the protocol: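 Caspase-Glo 3/7 luminescence reported caspase activation in 1000 NIH 3T3 cells/well after 16 h compound exposure at 37 C. DMSO set basal and 100 uM tamoxifen set 100% stimulation; concentration-response modeled with the Hill equation for AC50.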

Experiment [5] is described as follows: Cellular Toxicity (caspase-3) Renal Proximal Tubule (AID 667).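 Note: cells exposed to compound for 16 hours at 37 °C before detection; 0% = DMSO basal and 100% = 10 µM staurosporine.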 Conditions: renal proximal tubule cells, primary cells freshly taken from rat, solvent-only wells 0%, staurosporine 100%; series mostly up to 91.7 µM. In short, it runs like this:
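Luminescent caspase 3/7 signal from peptide-aminoluciferin cleavage measures apoptosis in freshly isolated rat kidney proximal tubule cells after 16 h compound exposure. Concentration-response data are normalized to DMSO and 10 uM staurosporine, and AC50 values come from Hill equation fits.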

A short description of experiment [6]: MultiTox-Fluor Cytotoxicity Assay - LYMP1-001 - Dead Cells (AID 946). Note: potency is the fitted concentration of half-maximal effect. The settings on record: LYMP1-001 lymphoblastoid cells, dead-cell protease fluorescence; series mostly up to 92.2 µM. A digest of the protocol: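 LYMP1-001 lymphoblastoid cells (2500/well) treated 16 h at 37 C. Dead-cell protease cleavage of bis-AAF-R110 read at Ex/Em 485/520. Normalized to DMSO and 15 uM tetraoctylammonium bromide; AC50 from Hill fits.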

Experiment [7] in a line: Cell Viability - LYMP1-003 - Assay at 24 hr (AID 963). Note: potency is the fitted concentration of half-maximal effect. The settings on record: LYMP1-003 lymphoblastoid cell viability; series mostly up to 92.2 µM. In short, it runs like this: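 Concentration-response qHTS: ATP loss measured by CellTiter-Glo luminescence after 24 h compound exposure at 37 C. Cells were LYMP1-003 human lymphoblastoid, 2500 per well. AC50 derived via standard Hill equation modeling.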

A short description of experiment [8]: Cell Viability - LYMP1-003 - Assay at 40 hr (AID 964). Note: nearly all actives have a fitted effect of over 60% in size. Note: potency is the fitted concentration of half-maximal effect. The settings on record: LYMP1-003 lymphoblastoid viability; series mostly up to 92.2 µM. A digest of the protocol: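 Viability is taken as cellular ATP, read by CellTiter-Glo luminescence after 40 h of compound exposure at 37 C. Cells: human lymphoblastoid line LYMP1-003 at 2500/well; AC50 values derived by Hill-equation fitting of concentration-response data.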

Experiment [9] can be described thus: Cell Viability - LYMP2-009 (AID 968). Note: nearly all actives have a fitted effect of over 55% in size. Note: potency is the fitted concentration of half-maximal effect. Conditions: LYMP2-009 lymphoblastoid cell viability; series mostly up to 92.2 µM.
A short description of experiment [10]: Cell Viability - LYMP2-013 (AID 970). Note: nearly all actives have a fitted effect of over 55% in size. Note: potency is the fitted concentration of half-maximal effect. The settings on record: LYMP2-013 lymphoblastoid cells viability; series mostly up to 92.2 µM. In short, it runs like this:
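qHTS cytotoxicity: ATP-dependent luminescence (CellTiter-Glo, 30 min room temperature) read after 24 h compound exposure at 37 C of 2500 LYMP2-013 lymphoblastoid cells per well. Concentration-response fitted with Hill equation to give AC50.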

Experiment [11] in a line: Cell Viability - LYMP2-017 (AID 972).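 Note: cells exposed to compound for 24 hours at 37 °C; nearly all actives have a fitted effect of over 55% in size.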 Note: potency is the fitted concentration of half-maximal effect. The settings on record: LYMP2-017 lymphoblastoid cell viability; series mostly up to 92.2 µM. A digest of the protocol:
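CellTiter-Glo luminescence (cellular ATP, 30 min RT) measured cytotoxicity after 24 hr compound treatment at 37 C. Cells were a human lymphoblastoid line, LYMP2-017, plated at 2500/well and incubated 5 hr first; concentration-response fitted with Hill equation for AC50.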

Experiment [12] is described as follows: Cell Viability - LYMP2-025 (AID 976). Note: potency is the fitted concentration of half-maximal effect. The settings on record: LYMP2-025 lymphoblastoid cell viability; series mostly up to 92.2 µM. A digest of the protocol: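 Cytotoxicity read as loss of intracellular ATP (luciferase luminescence) after 24 h compound treatment at 37 C. Uses LYMP2-025 lymphoblastoid cells in 1536-well format; Hill-equation modelling gives AC50; tetraoctylammonium bromide as positive control.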

Experiment [13] is described as follows: Cell Viability - LYMP2-006 (AID 978).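 Note: cells exposed to compound for 24 hours; nearly all actives have a fitted effect of over 60% in size.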 Note: potency is the fitted concentration of half-maximal effect. The settings on record: LYMP2-006 lymphoblastoid cell viability, qHTS; series mostly up to 92.2 µM. In short, it runs like this:
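qHTS, 1536-well; 2500 cells/well, 5 hr 37 C; cpd 24 hr 37 C; CellTiter-Glo 30 min RT; luminescence. Tetraoctylammonium bromide pos. ctrl. AC50 via Hill eqn.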

Experiment [14] in a line: Cell Viability - LYMP2-007 (AID 979).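 Note: cells exposed to compound for 24 h before reading; nearly all actives have a fitted effect of over 60% in size.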 Note: potency is the fitted concentration of half-maximal effect. The settings on record: LYMP2-007 lymphoblastoid cell viability; series mostly up to 92.2 µM. A digest of the protocol:
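AC50 values come from Hill-equation fits of luminescent intracellular ATP (CellTiter-Glo, 30 min, room temperature) following 24 h compound exposure at 37 C. Cells: LYMP2-007 lymphoblastoid line, 2500 per well, in complete culture medium.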

A short description of experiment [15]: Cell Viability - LYMP2-010 (AID 981).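 Note: cells exposed to compound for 24 hours at 37 °C; nearly all actives have a fitted effect of over 55% in size.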 Note: potency is the fitted concentration of half-maximal effect. Conditions: LYMP2-010 lymphoblastoid cell viability, qHTS; series mostly up to 92.2 µM. In short, it runs like this: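 CellTiter-Glo ATP luminescence measured cytotoxicity after 24 h compound exposure at 37 C. LYMP2-010 cells were seeded at 2500/well, with tetraoctylammonium bromide as control; concentration-response curves gave AC50 values by the Hill equation.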

A short description of experiment [16]: Cell Viability - LYMP1-002 - Assay at 24 hr (AID 993). Note: potency is the fitted concentration of half-maximal effect. The settings on record: LYMP1-002 lymphoblastoid cells viability; series mostly up to 92.2 µM. A digest of the protocol: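 qHTS cytotoxicity at 24 h: CellTiter-Glo ATP luminescence in lymphoblastoid line LYMP1-002 incubated with compound at 37 °C. Concentration-response modeled with the Hill equation for AC50; tetraoctylammonium bromide served as positive control.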

A short description of experiment [17]: Cell Viability - LYMP1-002 - Assay at 40 hr (AID 994). Note: nearly all actives have a fitted effect of over 60% in size. Note: potency is the fitted concentration of half-maximal effect. The settings on record: LYMP1-002 lymphoblastoid cell viability; series mostly up to 92.2 µM. In short, it runs like this: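 Cytotoxicity was read as loss of cellular ATP (CellTiter-Glo luminescence) after 40 hr compound exposure at 37 C of 2500 LYMP1-002 lymphoblastoid cells per well. Concentration-response data were fitted with the standard Hill equation to give AC50.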

A short description of experiment [18]: qHTS assay for small molecule agonists of the antioxidant response element (ARE) signaling pathway measured by Nrf2-dependant transcriptional activity - cell viability counter screen (AID 720653; active = well fitted curve in the direction sought with a large enough effect in the repeat runs; an effect the other way counts as inactive or inconclusive; note: potency is the fitted concentration of half-maximal effect; for max response: % is set by controls: 0 for no effect and ±100 for the full control effect). The settings on record: ARE-bla HepG2 viability, CellTiter-Glo ATP luminescence, 16 h; max response: stronger effect = lower value. A digest of the protocol:
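Cytotoxicity counter screen: intracellular ATP quantified by CellTiter-Glo luminescence in the same ARE-bla HepG2 plates, after 16 h compound exposure and a 2 h beta-lactamase substrate step.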

The nature of experiment [19]: qHTS assay for cell viability of HEK293 cells (AID 743288). For max response: % is set by controls: 0 for no effect and ±100 for the full control effect. Note: nearly all actives have a fitted effect of over 50% in size. Note: potency is the fitted concentration of half-maximal effect. The settings on record: ATP luminescence (CellTiter-Glo), 18 h; max response: stronger effect = lower value. In short, it runs like this: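 ATP luminescence (CellTiter-Glo) reports metabolically competent cell number after parental HEK293 cells, 2,000/well, were treated with DMSO-dissolved compounds for 18 h at 37 C; reagent incubation 30 min, room temperature.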

Experiment [20] in a line: qHTS assay for cell viability of the p53RE-bla HCT-116 cell line (AID 743292). Note: nearly all actives have a fitted effect of over 55% in size. Note: potency is the fitted concentration of half-maximal effect. Conditions: p53RE-bla HCT-116 viability, ATP luminescence, 16 h; series mostly up to 95 µM. A digest of the protocol:
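Readout: CellTiter-Glo luminescence after 30 min RT. Treatment: compounds in DMSO, 16 h, 37 C. Cells: CellSensor p53RE-bla HCT-116, 4,000/well, preincubated 5 h.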

The structures appear in SMILES notation. “And” between values parts separate entries of the source, which are not always exact repeats. Equal values may be shown once. A number with no mark means an inactive call. Results filed as inconclusive are left out. The source made the active and inactive calls. Unless noted, calls come from the whole dose curve; as a rule, active = well fitted curve in the direction sought with a large enough effect; inconclusive = small, poorly fitted or top-dose-only effect, or another doubt; inactive = no such curve, though single readings can be large; an effect the other way counts as inactive or inconclusive. Some results are limits rather than exact numbers.

As to `CCCCCC/C(C=O)=C\c1ccccc1`, the Potency in experiment [1] and in experiment [2] was more than 92 µM throughout. The Potency entry in experiment [3], in experiment [4], in experiment [6], in [7], in [8] and in experiment [9] was “inactive” throughout. The Potency entry in experiment [10], in experiment [11], in experiment [12], in [13], in experiment [14] and in experiment [15] was “inactive” each time. Moreover, the Potency entry in [16], in experiment [17] and in experiment [20] was “inactive” each time. Also, the call in experiment [5] was inactive. Besides, the max response in experiment [18] is 3.47%; in experiment [19] it was -1.93%.

As for `C=CC(=O)OCC(CO)(COC(=O)C=C)COC(=O)C=C`, the Potency in experiment [1] was more than 92 µM; in experiment [2], 17.8 µM (active); in [19], 5.01 µM (active) and 22.4 µM (active). In addition, the Potency entry in experiment [3] and in [4] was “inactive” throughout. Further, the compound was classed as inactive in experiment [5].

For the compound `O=C(/C=C/c1ccc(O)c(O)c1)OC1C[C@](O)(C(=O)O)C[C@@H](O)[C@H]1O` (some centres undefined), the Potency in experiment [1] and in experiment [2] was more than 92 µM in each case. Besides, the Potency result in experiment [3], in experiment [4], in [6], in experiment [7], in experiment [8] and in [9] was “inactive” throughout. Further, the Potency entry in experiment [10], in [11], in experiment [12], in [13], in experiment [14] and in [15] was “inactive” throughout. The Potency entry in [16], in [17] and in experiment [20] was “inactive” throughout. Besides, the call in experiment [5] was inactive. In addition, the max response in experiment [18] is -1.61% and -3.17%; in experiment [19], 5.94% and -3.39%.

Regarding `CCCCCCCC[N+](CCCCCCCC)(CCCCCCCC)CCCCCCCC`, the Potency in [1] was 4.92 µM (active); in experiment [2], 10.3 µM (active); in experiment [4], 31.6 µM (active); in experiment [6], 6.31 µM (active); in experiment [7], 7.94 µM (active); in [8], 3.16 µM (active). Further, the Potency is 3.98 µM (active) in [9]; 7.94 µM (active) in experiment [10]; 7.94 µM (active) in experiment [11]; 12.6 µM (active) in experiment [12]; 5.01 µM (active) in [13]; 2.51 µM (active) in experiment [14]. Also, the Potency in experiment [15] is 3.16 µM (active); in [16], 3.16 µM (active); in [17], 3.98 µM (active); in experiment [18], 28.2 µM (active); in [19] it was 28.2 µM (active); in [20], 44.7 µM (active).
